# Source: PubChem BioAssay (National Center for Advancing Translational Sciences (NCATS))
# Sampled rows, rich in hits. Any-hit rate of the full collection: about 19%.
# DT40 TDP1 CPT: growth inhibition of DT40 Tdp1-/-;hTDP1 cells with camptothecin (screen for TDP1 inhibitors); chicken DT40 Tdp1-/-;hTDP1 cells + 20 nM CPT, ATP luminescence, 48 h; Potency, µM (series often up to 46.2 µM), for inactives: at the top dose activity change, negative = growth inhibition, usual class: inhibitors; 12% of 420,000 active; also: potency is read from the fitted curve at half-maximal effect; nearly all actives have a fitted effect of over 55% in size
#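 Chicken DT40 Tdp1-/- cells complemented with human TDP1, 400 cells/well, exposed to compounds plus 20 nM camptothecin for at least 48 h at 37 C; viability read as ATP content by CellTiter-Glo luminescence.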
# HT1080 IDH1KD tx: kills HT-1080 cells with IDH1 knockdown; 2% of 360,000 active; Potency, µM (titrated, usually from 46.1 µM), for inactives: top-dose activity, negative = toxicity, usual class: cytotoxic; AID 686971; HT-1080 IDH1 knockdown viability, ATP luminescence, 48 h;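 also: potency is read from the fitted curve at half-maximal effect; 0% = DMSO wells and -100% = cell-free medium wells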
#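 After a 2 h attachment period, IDH1KD HT-1080 cells took pin-transferred compound for 48 h at 37 °C; ATP-based luminescence after 10 min room-temperature reagent incubation reported viability.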
# TDP1 cell noCPT: qHTS for Inhibitors of human tyrosyl-DNA phosphodiesterase 1 (TDP1): qHTS in cells in absence of CPT | Potency, µM (highest dose often 46.2 µM), for inactives: at the top dose activity change, negative = growth inhibition, hits mostly inhibitors | DT40 Tdp1-/- hTDP1 cells, no CPT, ATP luminescence, 48 h | 15% of 420,000 active; also: potency is read from the fitted curve at half-maximal effect; nearly all actives have a fitted effect of over 55% in size
#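 Chicken DT40 Tdp1-/- cells complemented with human TDP1, screened without camptothecin (DMSO vehicle only), 400 cells/well. Compounds pin-transferred, cells incubated at 37 °C for at least 48 hr. Growth read as ATP-dependent luminescence (CellTiter-Glo, 30 min at RT).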
# HT1080-NT tox: kills 2HG-producing HT-1080-NT fibrosarcoma cells; 1.6% of 360,000 active; AID 686970; HT-1080-NT fibrosarcoma viability, CellTiter-Glo ATP luminescence, 48 h; Potency, µM (series often up to 46.1 µM), for the others: at the highest dose activity, negative = less viability, most hits filed as cytotoxic;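 also: NT is the 2HG producing partner of a matched IDH1 knockdown line; potency is read from the fitted curve at half-maximal effect; 0% = DMSO-treated cells and -100% = media-only wells without cells; nearly all actives have a fitted effect of over 55% in size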
#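 HT-1080-NT; 750 cells/well; 5% FBS RPMI; 48 h compound, 37 degrees C; CellTiter-Glo luminescence; curve fitting and curve-class assignment.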
# IL-1B inflam inh: inhibitors of inflammasome signaling (IL-1 beta secretion) | activity change, % at 57.5 µM | THP-1 LPS/ATP IL-1B secretion, AlphaLISA, 16 h; stronger effect = lower value | 4.7% of 360,000 active | AID 743279; in the data active = activity change below about -50%; inconclusive = mostly about -30% to -49%
#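 THP-1 cells pretreated 1 hr with compounds (up to 57.5 uM final), then stimulated with LPS (250 ng/mL final) plus ATP (1.25 mM final); secreted IL-1B measured by AlphaLISA after 16 hr, decreased signal indicating inhibition.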
# The depositor's hits bear a star; i = inactive; ? = inconclusive; / = no result given; [ ] = another dose, or the depositor's remark. Unless noted, calls follow the shape of the dose curve; as a rule, active = well fitted curve in the direction sought with a large enough effect; inconclusive = small, poorly fitted or top-dose-only effect, or another doubt; inactive = no such curve, though single readings can be large; an effect the other way counts as inactive or inconclusive. Unless noted, % is scaled to controls: 0 for no effect and ±100 for the full control effect.
SMILES,DT40 TDP1 CPT,HT1080 IDH1KD tx,TDP1 cell noCPT,HT1080-NT tox,IL-1B inflam inh
COc1ccc(N2CC(NC(=O)NC(C)(C)C)CC2=O)cc1 (stereo not drawn),4%,21%,-12%,21%,5
COc1ccc(NC(=O)C(=O)NCCC2CCCCN2S(=O)(=O)c2ccc(F)cc2)cc1 (stereo not drawn),21µM*,-57%,10µM*,?,-7
CCN(CC)S(=O)(=O)c1ccc(N(C)C)c(NC(=O)CSCc2c(C)noc2C)c1,?,7%,?,-6%,i
CC1(C)CC(=O)C=C(NCCO)C1,-7%,3%,-23%,7%,17
COc1ccc(-c2noc(CNS(=O)(=O)c3ccc(NC(C)=O)cc3)n2)cc1,?,-2%,-21%,-1%,1
COc1cc2c(cc1OC)CN(C(=O)CCOc1ccccc1C)CC2,?,?,21µM*,?,37
COc1ccc(-c2noc(N3CCC(C(=O)NC(C)c4ccccc4)CC3)n2)cc1 (stereo not drawn),?,-11%,26µM*,0%,-1
O=C1/C(=C\c2ccco2)NC(=S)N1c1ccccc1,-13%,-6%,29µM*,-11%,-22
CCN(CC)c1nc(C)nc2c1cnn2CCc1ccccc1,?,-16%,15µM*,-2%,?
Cc1c(C(=O)N/N=C/c2cccnc2)sc(N)c1C#N,-18%,-6%,-26%,1%,-63*
Cc1ccc(CNC(=O)CSc2nc(N3CCCCC3)nc(N3CCCCC3)n2)cc1,21µM*,?,23µM*,?,0
C=CCSc1nc(=O)n2ccc(C)cc2n1,-17%,15%,?,14%,1
COc1ccc(-c2noc([C@@H]3O[C@H](CO)[C@H](O)[C@H](O)[C@H]3O)n2)cc1OC,13%,4%,15%,25%,18
CCOC(=O)/C(C#N)=C/c1cc2cc(C)c(C)cc2nc1Cl,?,1%,?,-11%,-24
Cc1cc(=O)oc2cc(OCC(=O)N3CC(=O)Nc4ccccc43)c(Cl)cc12,-6%,1%,-6%,1%,10
O=C(O)Cc1ccc2c(c1)Cc1cccnc1O2,-5%,3%,-24%,-2%,-2
O=C(O)c1ccc(-c2nc3ccccc3[nH]2)cc1,9%,1%,11%,1%,26
COc1cccc(Oc2cn[nH]c2-c2ccc(OC)cc2O)c1,?,?,?,?,-18
O=C(COC(=O)c1cc(S(=O)(=O)N2CCCC2)ccc1O)Nc1ccccc1Br,2%,-2%,0%,-2%,24
CCOP(=O)(OCC)C(NC(C)=O)C(=O)c1ccccc1 (stereo not drawn),-5%,-2%,3.7µM*,1%,-22
Cc1ccc(C(=O)N/C(=C\c2ccc(-c3cccc([N+](=O)[O-])c3)o2)C(=O)NCCCN2CCOCC2)cc1,?,?,?,18µM*,-12
CC(=O)N1CCN(C(=O)c2cccc(S(=O)(=O)N3c4ccccc4CC3C)c2)CC1 (stereo not drawn),-9%,-4%,-26%,2%,34
Cc1nc(C)c(CC(=O)N2CCOc3ccc(CN4CCN(c5ccccn5)CC4)cc3C2)s1,?,/,7.3µM*,/,/
CCCCNC(=S)N(C)/N=C/c1ccc(OCC(=O)Nc2ccc(OC)cc2)c(OC)c1,23µM*,-35%,?,-10%,?
COc1cccc(NC(=O)c2sc3nc(C)c(C(=O)Nc4ccc(C)cc4C)c(-c4ccc(C)o4)c3c2N)c1,10µM*,/,6.5µM*,/,/
SMILES,DT40 TDP1 CPT,HT1080 IDH1KD tx,TDP1 cell noCPT,HT1080-NT tox,IL-1B inflam inh
CC(=O)Nc1ccc2nc(-c3ccncc3)[nH]c2c1,-2%,20%,-3%,18%,-15
Cc1cc2c(cc1S(=O)(=O)CCC(=O)N(C)C1CCCCC1)OCC(=O)N2,-18%,0%,-12%,-2%,-13
CCS(=O)(=O)c1cc([N+](=O)[O-])c(Sc2ccccc2NC(C)=O)s1,3.3µM*,-8%,5.2µM*,-1%,-18
Cc1cccc[n+]1CC(=O)Nc1ccc([N+](=O)[O-])cc1Cl,?,?,-11%,-5%,11
COC(=O)C1(Cc2cc(-c3ccc(OC)cc3OC)no2)CCN(C(=O)OC(C)(C)C)CC1,?,7%,21µM*,0%,6
COc1ccc(Cn2c(=O)n(-c3ccc(F)c(Cl)c3)c(=O)c3c2c2cc(OC)ccc2n3C)cc1,-7%,/,?,/,/
Cc1ccccc1C(=O)O/N=C/c1c(N2CCOCC2)n(C)c2ccccc12,1.5µM*,2.5µM*,1.3µM*,2.8µM*,37
Cc1ccc(C(=O)N2c3ccccc3N=C(c3ccccc3)C2C(=O)NC(C)C)cc1 (stereo not drawn),-25%,-28%,?,?,-1
Cc1ccc(NS(=O)(=O)c2cc(-c3cnc(C4CC4)o3)ccc2C)cc1Cl,7.3µM*,/,5.2µM*,/,/
COc1ccc(-c2noc(N3CCC(C(=O)NCc4ccccc4Cl)CC3)n2)cc1,16µM*,-12%,26µM*,-9%,-2
Cc1cccc(C)c1NC(=O)CN1CCN(C(=O)c2cc(C3CC3)nn2-c2ccccc2)CC1,-25%,-4%,?,2%,-14
CN(Cc1ccccc1)S(=O)(=O)c1ccc(NC(=O)c2ccccc2C(=O)O)cc1,6%,0%,-3%,-1%,23
CC1(C(=O)Nc2ccc3c(c2)OCO3)Cc2c(-c3cccc(C(F)(F)F)c3)ccnc2O1 (stereo not drawn),4.1µM*,12µM*,3.7µM*,?,42
Cc1ccc(NC(=O)C2CCN(S(=O)(=O)c3ccc4c(c3)NC(=O)CO4)CC2)cc1,3%,-7%,?,-5%,-7
COc1cccc(-c2nnc3sc(-c4ccccc4)nn23)c1,?,-11%,23µM*,-2%,-24
COc1cc(/C=C2\C(=O)N(CCC#N)N=C2C)ccc1OCC(=O)Nc1ccccc1,?,-11%,?,-3%,-61*
Cc1ccc(OCc2occc2C(=O)O)cc1,-8%,-2%,3%,-1%,1
O=C(Nc1ccc(O)c2c(=O)cc(-c3cccc(Cl)c3)oc12)c1ccc(F)cc1,?,-9%,13µM*,1%,33
